TSHR agonist = activates the human thyroid stimulating hormone receptor | P16473 | HEK293-CNG-TSHR cells (CNG channel as cAMP sensor), membrane potential dye, cAMP | Potency, µM (titrated, usually from 57.1 µM), hits mostly activators | hit rate 0.48% among 73,000 | AID 926; active = well fitted activation curve with a large enough effect in the main read-out, with a control signal flat, not every such curve was filed as active; inconclusive = small, poorly fitted or top-dose-only effect, or a change in a side signal; inactive = no such curve, though single readings can be large or run the other way; reference of the percent scale not stated here;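 also: the control signal comes from parental cells without the receptor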
Target sequence (P16473 whole entry, looked up): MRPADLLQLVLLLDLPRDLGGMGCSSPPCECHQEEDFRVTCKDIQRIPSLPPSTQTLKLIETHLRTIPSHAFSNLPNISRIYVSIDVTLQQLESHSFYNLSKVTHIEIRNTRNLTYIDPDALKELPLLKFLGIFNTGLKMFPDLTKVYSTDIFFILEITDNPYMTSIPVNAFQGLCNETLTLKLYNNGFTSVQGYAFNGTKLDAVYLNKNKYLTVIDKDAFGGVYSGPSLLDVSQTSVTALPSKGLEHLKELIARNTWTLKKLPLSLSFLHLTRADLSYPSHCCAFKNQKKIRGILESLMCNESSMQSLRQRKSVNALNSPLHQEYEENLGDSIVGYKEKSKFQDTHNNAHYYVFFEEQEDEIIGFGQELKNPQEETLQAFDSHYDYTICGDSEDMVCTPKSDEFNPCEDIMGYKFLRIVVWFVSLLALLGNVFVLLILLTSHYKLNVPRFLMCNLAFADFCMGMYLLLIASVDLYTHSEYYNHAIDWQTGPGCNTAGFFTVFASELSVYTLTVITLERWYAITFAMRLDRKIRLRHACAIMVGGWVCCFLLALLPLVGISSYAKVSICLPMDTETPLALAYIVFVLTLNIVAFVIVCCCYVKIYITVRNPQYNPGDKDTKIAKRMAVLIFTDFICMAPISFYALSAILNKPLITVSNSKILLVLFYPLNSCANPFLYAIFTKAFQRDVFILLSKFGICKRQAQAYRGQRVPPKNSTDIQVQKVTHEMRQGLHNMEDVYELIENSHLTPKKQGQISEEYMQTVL
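HEK 293 cells stably expressing TSHR and a cAMP-gated CNG channel; parental CNG-only cells as counterscreen. Cells preloaded 60 min with membrane potential dye plus 100 uM RO 20-1724, then compound 30 min; fluorescence read at 590 nm.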
Tau filament bind = binders of human tau filaments; P10636; recombinant tau filaments, thioflavin S fluorescence, 15 h; filaments grown with octadecylsulfate alongside compound; Potency, µM (highest dose often 57.1 µM); hit rate 2% among 71,000; AID 596;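 also: actives lower thioflavin S fluorescence by blocking filaments or displacing dye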
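ThS-based fibril read: tau 1 uM final, inducer ODS 30 uM final, 37 C for 15 h, ex 450/em 510 nm.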
HEK293 cAMP cs = counter-screen for TSHR agonists: cAMP increase in parental HEK293; parental HEK293 CNG cAMP sensor, membrane potential fluorescence; hit rate 2.5% among 73,000; Potency, µM (top dose mostly 57.1 µM), most hits filed as activators; also: nearly all actives have a fitted effect of over 55% in size
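Parental HEK 293 cells stably expressing a cAMP-gated CNG channel were loaded with membrane potential dye containing 100 uM RO 20-1724 for 60 min. Compound added for 30 min; depolarization read as fluorescence intensity at 590 nm.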
Bst PK mod = modulators of Bacillus stearothermophilus pyruvate kinase; purified pyruvate kinase, luminescence ATP production; ribose 5-phosphate activator present at AC10; Potency, µM; hit rate 1.2% among 51,000; in the data active = potency below about 11 µM; inconclusive = mostly about 12 µM to 25 µM;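 the screen sought inhibitors and activators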
FLuc inh = inhibitors of firefly luciferase | P08659 | purified firefly luciferase, luminescence, 8 min | Potency, µM (top dose mostly 57.1 µM), hits mostly inhibitors | hit rate 2.2% among 72,000 | AID 411; also: nearly all actives have a fitted effect of over 40% in size
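Inhibition of light generation by firefly luciferase from ATP and luciferin was profiled with concentration-response curves per sample, ATP held at 10 uM within the enzyme's linear range. Plates were read by luminescence after an 8-minute ambient incubation.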
ERK AVP inh = inhibitors of vasopressin-stimulated ERK signaling pathway. AID 995. HEK293-V1b, vasopressin-stimulated pERK AlphaScreen. Potency, µM (highest dose often 57.5 µM), actives largely listed as inhibitors. hit rate 0.99% among 72,000; also: nearly all actives have a fitted effect of over 55% in size
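Overnight-seeded V1b-HEK293 cells in 1% FBS got compound, then vasopressin (25 nM final, 5 min, 37C), then lysis buffer. AlphaScreen detection of phospho-ERK; activity normalized to basal and full-stimulation controls.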
Hits are given with their value; - = inactive; ? = inconclusive; . = no result shown; ! = a repeat was not active; [ ] = dose if it differs, or a comment. Sampled rows, rich in hits. Any-hit rate of the full collection: about 7.2%. Unless noted, calls follow the shape of the dose curve; as a rule, active = well fitted curve in the direction sought with a large enough effect; inconclusive = small, poorly fitted or top-dose-only effect, or another doubt; inactive = no such curve, though single readings can be large; an effect the other way counts as inactive or inconclusive.

SMILES | TSHR agonist | Tau filament bind | HEK293 cAMP cs | Bst PK mod | FLuc inh | ERK AVP inh
CN(C)Cc1ccccc1-c1nc(NC2CC2)c2ccccc2n1 | ? | - | ? | . | -[2.29 µM] | -
CCCC(=O)Nc1cccc(NC(=O)c2ccc3c(c2)OCO3)c1 | -[11.4 µM] | - | - | - | - | -
C=C(C)C(=O)OCC1CN2C(CCC(C)C2c2ccc(Br)cc2)C(=O)O1 (stereo not given) | ? | . | 1.58µM! | . | . | -[11.5 µM]
C/C(=N/Nc1nc(C)cc(=O)[nH]1)C(=O)O | -[11.4 µM] | -[11.4 µM] | -[11.4 µM] | . | -[11.4 µM] | -[11.5 µM]
COC(=O)[C@@]1(Cc2ccc(OC)cc2)[C@H]2c3cc(C(=O)N4CCCC4)n(Cc4ccc(C)o4)c3C[C@H]2CN1C(=O)c1ccccc1 | ? | - | 3.16µM | . | . | -
Cc1cc2n(n1)C(c1ccccc1)Nc1ccccc1-2 (stereo not given) | -[11.4 µM] | - | - | . | - | -
CCC(CC)C(=O)NCc1ccc2c(c1)cc(C)n2C | ? | - | 6.31µM | - | - | -
Cc1cccc(CNc2nc(-c3cccnc3)nc3ccccc23)c1 | ? | - | ? | . | -[2.29 µM] | ?
O=C(c1ccco1)N1CCn2c1nc1ccccc12 | - | - | - | . | - | -
CCCC(=O)Nc1ccccc1NC(=O)C1CCCCC1 | - | - | - | - | - | -
CCOc1cccc(=O)c2c(C)n(Cc3ccco3)c(C)c12 | ? | 4µM | ? | . | - | -
CN1CCN(c2ncnc3ccc(-c4cccc(C#N)c4)cc23)CC1 | - | - | - | . | -[2.29 µM] | -
COc1ccccc1CCn1c(=O)c(-c2cccc(F)c2)nc2cncnc21 | ? | ? | ? | . | -[11.4 µM] | -
Nc1c(S(=O)(=O)O)cc(Nc2cccc(S(N)(=O)=O)c2)c2c1C(=O)c1ccccc1C2=O | -[11.4 µM] | -[11.4 µM] | -[11.4 µM] | . | -[11.4 µM] | ?
CCOc1ccccc1CN1C(=O)NC(C)(c2ccccc2)C1=O (stereo not given) | . | - | - | - | - | -
O=C(Nc1ccc2c(c1)OCCO2)c1ccc2nccnc2c1 | - | - | - | ? | 10µM | -
N#Cc1nc(COc2ccc(F)cc2)oc1N1CCN(Cc2ccccc2)CC1 | ? | - | 6.3µM | - | - | -
O=C(Nc1cccc(Cl)c1)c1ccc2c(=O)n3c(nc2c1)CCCCC3 | - | - | - | ? | 13µM | -
COc1ccc(-c2nc3c(c4c2CC(C)OC4)CN(CCC(C)C)CC3)cc1 (stereo not given) | -[11.4 µM] | . | -[11.4 µM] | . | . | -[11.5 µM]
COc1ccc(NC(=O)c2cnc(C)cn2)cc1-n1cnnn1 | - | - | - | - | - | 39.8µM
O=c1/c(=C/c2ccccn2)sc2nc3ccccc3n12 | -[11.4 µM] | 0.5µM | -[11.4 µM] | . | 0.25µM | -
Cc1cc(C(=O)CSc2nncs2)c(C)n1-c1ccc2c(c1)OCO2 | ? | - | ? | - | - | 32µM
Cn1cccc1C(=O)N1CCC[C@@]2(CCN(c3cccc(-c4ccccc4)c3)C2)C1 | - | - | - | . | -[11.4 µM] | -
COC(=O)C1C(=O)c2c([nH]c(C(=O)OCC3CCCO3)c2C)CC1C (stereo not given) | - | - | - | . | 7.9µM | -
O=C1C=CC2=C3c4cc(O)c(O)cc4C[C@@]3(O)COC2=C1O | - | ? | - | . | -[11.4 µM] | .
SMILES | TSHR agonist | Tau filament bind | HEK293 cAMP cs | Bst PK mod | FLuc inh | ERK AVP inh
Cc1ccccc1-c1nccc(NCc2cccs2)n1 | ? | - | ? | . | -[2.29 µM] | -
CCC(=O)Nc1cccc(NC(=O)c2ccc3c(c2)OCCO3)c1 | ? | - | ? | . | 16µM | -
CC(=O)Nc1ccc(CN2CCCCCCC2)cc1 | - | . | - | . | . | .
COc1ccc(-c2nc(C#N)c(N3CCOCC3)o2)cc1OC | - | - | - | . | - | -
COc1ccc(-c2c3c([nH]c(=S)c2C#N)CCC3)cc1 | . | . | . | - | - | .
Clc1ccc2nc(N3CCCCC3)[nH]c2c1 | ? | - | ? | - | 12.6µM | -
O=C(c1nn(Cc2ccccc2)c(=O)c2ccccc12)N1CCN(c2ccccn2)CC1 | ? | - | 3.98µM | - | - | -
Nc1ccc2oc(-c3cccc(Br)c3)nc2c1 | - | - | - | . | 7.9µM | -
Cc1cccc(N2CCN(C(=O)c3ccc(CS(=O)(=O)c4ccccc4C)o3)CC2C)c1 (stereo not given) | ? | - | 25µM | - | - | ?
CCCC12CN3CC(C)(CN(C1)C31C(=O)Nc3ccc(C)cc31)C2=O (stereo not given) | - | 20µM | - | - | - | -
CC(C)c1nc2oc3c(NCc4ccccn4)ncnc3c2c2c1COC(C)(C)C2 | - | - | - | - | - | -
O=C(Nc1ccccc1N1CCN(c2ccccc2)CC1)C1CCCCC1 | ? | - | 7.9µM | - | - | -
CC(C)Nc1oc(-c2cccc3ccccc23)nc1C#N | - | - | - | - | 20µM | -
O=C(O)c1ccc([N+](=O)[O-])c(P(=O)(O)O)c1 | -[11.4 µM] | -[11.4 µM] | -[11.4 µM] | . | -[11.4 µM] | -[11.5 µM]
COc1ccc2nc(SCC(=O)Nc3ccc(S(=O)(=O)N4CCCC4)cc3)c(C#N)cc2c1 | ? | - | 3.2µM | - | - | -
COc1ccc(Br)cc1CNc1ccc(O)cc1 | - | 32µM | - | - | - | -
CCOc1ccc2[nH]c(=O)c(CN(Cc3ccc(C)cc3)C(=O)N3CCCC3)cc2c1 | ? | - | 32µM | - | - | -
O=C1[C@H]2[C@H]3[C@H](O)[C@H](O)C/C(=N/OCc4ccccc4)[C@@H]3CC[C@@H]2C(=O)N1Cc1ccc2c(c1)OCO2 | -[11.4 µM] | . | -[11.4 µM] | . | -[11.4 µM] | -[11.5 µM]
CCc1nnc(NC(=O)CSc2nnc(-c3ccccc3O)n2-c2ccc(C)cc2)s1 | ? | - | ? | - | - | ?
COc1ccc(-c2noc(CSc3nc(N)c(-c4ccccc4)c(=O)[nH]3)n2)cc1 | . | - | - | - | - | 12.6µM
Cc1ccc2[nH]c3c(c2c1)CCc1cn[nH]c1-3 | - | 7.9µM | - | 8.7 | - | ?
Cc1nn(-c2nc3ccccc3s2)c(N)c1Sc1ccc(F)cc1 | - | - | - | - | - | -
O=C(CN1CCCN(Cc2ccc(F)cc2Cl)C1=O)NCc1ccccc1 | 25µM | - | - | - | - | -
O=C(Nc1ccc(F)cc1)c1ccc(S(=O)(=O)NCC2CCCO2)cc1 (stereo not given) | ? | - | 3.16µM | - | - | -
CC(=O)Nc1nc(-c2cccs2)cs1 | - | - | - | . | - | ?
SMILES | TSHR agonist | Tau filament bind | HEK293 cAMP cs | Bst PK mod | FLuc inh | ERK AVP inh
O=c1cc(-c2ccccc2)[nH]n1-c1nc2ccccc2[nH]1 | ? | ? | - | . | - | -
O=C(Nc1ccccc1O)c1ccc(Cl)cc1 | - | - | - | . | 16µM | -
CCc1nc(SCC(=O)NCc2ccco2)c2c3c(sc2n1)CCCC3 | ? | - | 5µM | - | - | -
CN1C(=O)CSc2ccc(NC(=O)Nc3ccccn3)cc21 | . | 10µM | - | ? | - | ?
COc1ccccc1C(=O)Nc1ccc2c(c1)OCCO2 | ? | - | ? | - | 16µM | -
CCC(=O)Nc1cccc(NC(=O)CSc2nnc(C(C)C)n2CC)c1 | ? | - | 13µM | - | - | -
Clc1ccccc1-c1nc(Nc2ccncc2)c2ccccc2n1 | - | - | - | . | -[2.29 µM] | -
